We go through 61 compounds from PubChem BioAssay AID651739 (Broad Institute, 2012).

About 4,100 (73%) of roughly 5,600 compounds were called active. Not shown: some 4% with an inconclusive outcome.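 How the source made its calls: active means mean replicate inhibition above about 95% and at least 55% of replicates individually reaching it (limit read from the data); inconclusive means only one of the two criteria is met; inactive means neither criterion is met.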 So high a share suggests a set chosen from earlier hits. The list is a sample of the results.

The nature of this assay: T. cruzi intracellular proliferation inhibitors, confirmation, cell-based, NIH3T3 host, beta-gal parasite, luminescence, cherry-pick (AID 651739). The conditions noted are these: T. cruzi beta-gal in NIH3T3, GalScreen luminescence, 90 h; at 8.35 µM; active compounds read high.
By inhibition is commonly meant the change of the read-out against control, counted positive when it falls. For the compound `N#Cc1ccc(-c2ccc3c(c2)[C@@H]2[C@@H](CCN2C(=O)Cc2ccncc2)[C@@H](CO)N3)cc1`, the inhibition was 112% (active).

Consider `COc1ccccc1C#Cc1ccc([C@@H]2[C@H](CO)N3CCCCN(C(=O)C4CC4)C[C@@H]23)cc1`, for which the inhibition is 103% (active).

Regarding `CNC[C@@H]1Oc2cc(C#CCC3CCCC3)ccc2S(=O)(=O)N([C@H](C)CO)C[C@H]1C`, the inhibition was 95% (active).

Regarding `C[C@H]1CN([C@@H](C)CO)S(=O)(=O)c2ccc(C#CCN(C)C)cc2O[C@@H]1CN(C)Cc1ccc(F)cc1`, the inhibition is 109% (active).

As to `C[C@@H]1CN([C@H](C)CO)C(=O)c2cc(NS(C)(=O)=O)ccc2O[C@@H](C)CCCCO[C@H]1CN(C)S(=O)(=O)c1cn(C)cn1`, the inhibition is -9.98% (inactive).

On to `C[C@@H]1CN([C@H](C)CO)C(=O)c2cc(NS(=O)(=O)c3cccs3)ccc2O[C@@H](C)CCCCO[C@@H]1CN(C)S(=O)(=O)c1ccc(Cl)cc1`, for which the inhibition is 101% (active).

In the case of `O=S(=O)(Cc1ccccc1)N1CCCCN2[C@@H](CO)[C@@H](c3ccc(-c4ccc(F)cc4)cc3)[C@@H]2C1`, the inhibition is 96.2% (active).

Regarding `N#C[C@@H]1[C@@H](c2ccc(/C=C/c3ccccc3)cc2)[C@@H](CO)N1C(=O)C1CC1`, the inhibition was 108% (active).

Turning to `O=C(CN1CCOCC1)N1CCCCN2[C@@H](CO)[C@H](c3ccc(-c4ccccc4)cc3)[C@@H]2C1`, the inhibition was 81.6% (inactive).

For the compound `C[C@H]1CN([C@@H](C)CO)C(=O)c2cccc(NS(=O)(=O)c3cn(C)cn3)c2O[C@@H]1CN(C)CC1CCCCC1`, the inhibition was 46.2% (inactive).

As to `COc1ccc(S(=O)(=O)Nc2ccc3c(c2)C(=O)N([C@@H](C)CO)C[C@H](C)[C@@H](CN(C)Cc2ccc(C(F)(F)F)cc2)O3)cc1`, the inhibition was 88.7% (inactive).

Take `CC(C)(C)[S@@](=O)N1Cc2cc(C(=O)NCc3ccc4c(c3)OCO4)nc(-c3cccc(-c4ccccc4)c3)c2[C@H]1CCO`: the inhibition is 105% (active).

Consider `C[C@@H]1CN([C@@H](C)CO)S(=O)(=O)c2ccc(C#Cc3ccccc3)cc2O[C@@H]1CN(C)C(=O)Nc1ccccc1`, for which the inhibition is 103% (active).

Turning to `C[C@@H]1CN([C@H](C)CO)C(=O)Cc2cc(NC(=O)c3ccncc3)ccc2O[C@H]1CN(C)Cc1ccc(-c2ccccc2)cc1`, the inhibition was 109% (active).

With `COc1ccccc1-c1ccc2c(c1)O[C@@H](CN(C)C)[C@H](C)CN([C@H](C)CO)S2(=O)=O`, the inhibition was 22.8% (inactive).

Take `C[C@@H]1CCCCO[C@@H](CN(C)Cc2ccc3c(c2)OCO3)[C@@H](C)CN([C@@H](C)CO)C(=O)c2cc(NC(=O)Nc3ccccc3)ccc2O1`: the inhibition is 110% (active).

With `C[C@@H]1CN([C@@H](C)CO)C(=O)c2cc(NC(=O)Nc3cccc4ccccc34)ccc2O[C@H]1CN(C)Cc1ccc(Cl)c(Cl)c1`, the inhibition was 97.9% (active).

With `CC(=O)N1[C@H](CNC(=O)C2CC2)[C@@H](c2ccc(-c3cccc(F)c3)cc2)[C@@H]1CO`, the inhibition was 19.2% (inactive).

As for `C[C@H](CO)N1C[C@H](C)[C@H](CN(C)C(=O)Nc2ccc3c(c2)OCO3)Oc2ncc(C#Cc3cccc(F)c3)cc2C1=O`, the inhibition is 85.5% (inactive).

In the case of `OC[C@@H]1[C@H](c2ccc(C#CC3CC3)cc2)[C@@H]2CN(CCC(F)(F)F)CCCCN12`, the inhibition was 105% (active).

For the compound `N#Cc1cccc(-c2ccc([C@H]3[C@H](CO)N4CCCCN(C(=O)Nc5cccc(F)c5)C[C@@H]34)cc2)c1`, the inhibition was 94.2% (inactive).

As for `C[C@H]1CCCCO[C@H](CN(C)Cc2ccccc2)[C@@H](C)CN([C@@H](C)CO)C(=O)c2cc(NC(=O)NC3CCCCC3)ccc2O1`, the inhibition was 111% (active).

For the compound `CCCC#Cc1ccc([C@@H]2[C@@H](C#N)N(C(=O)C3CCCC3)[C@@H]2CO)cc1`, the inhibition was 107% (active).

Turning to `C[C@H]1CCCCO[C@H](CN(C)S(=O)(=O)c2ccc(Cl)cc2)[C@@H](C)CN([C@@H](C)CO)C(=O)c2cc(NC(=O)Nc3ccc4c(c3)OCO4)ccc2O1`, the inhibition is 103% (active).

`COc1cccc(C#Cc2ccc([C@@H]3[C@H](C#N)N[C@H]3CO)cc2)c1`: the inhibition is 101% (active).

For the compound `O=C(c1ccccc1F)N1C[C@H]2[C@@H](c3ccccc31)[C@@H](CO)N2C(=O)c1ccc(F)cc1`, the inhibition was 46.6% (inactive).

As for `Cc1noc(C)c1S(=O)(=O)Nc1ccc2c(c1)C(=O)N([C@@H](C)CO)C[C@@H](C)[C@H](CN(C)S(=O)(=O)c1ccc(Cl)cc1)OCCCC[C@H](C)O2`, the inhibition is 99.1% (active).

On to `COc1ccc(S(=O)(=O)N2CCCCN3[C@H](CO)[C@@H](c4ccc(C#CC(C)C)cc4)[C@H]3C2)cc1`, for which the inhibition is 109% (active).

Regarding `C[C@@H]1CN([C@H](C)CO)S(=O)(=O)c2ccc(C#Cc3ccncc3)cc2O[C@@H]1CN(C)S(=O)(=O)c1ccc(F)cc1`, the inhibition was 70.2% (inactive).

Consider `COc1ccccc1C#Cc1ccc([C@H]2[C@H](CO)N3CCCCN(C(=O)C4CCC4)C[C@@H]23)cc1`, for which the inhibition was 114% (active).

With `C[C@@H]1CN([C@@H](C)CO)S(=O)(=O)c2ccc(-c3cccc(F)c3)cc2O[C@@H]1CN(C)S(=O)(=O)c1ccccc1`, the inhibition is 104% (active).

For the compound `C[C@@H]1CN([C@@H](C)CO)C(=O)c2cc(NC(=O)Nc3ccc4c(c3)OCO4)ccc2O[C@@H]1CN(C)Cc1ccc(Oc2ccccc2)cc1`, the inhibition was 101% (active).

`Cc1ccccc1-c1ccc([C@H]2[C@H]3CN(S(=O)(=O)c4ccc(F)cc4)CCCCN3[C@H]2CO)cc1`: the inhibition is 97.2% (active).

With `C[C@H](CO)N1C[C@H](C)[C@H](CN(C)Cc2ccncc2)Oc2cc(-c3ccncc3)ccc2S1(=O)=O`, the inhibition is 92.9% (inactive).

Consider `CO[C@H](CN(C)S(=O)(=O)c1ccc(Cl)cc1)[C@@H](C)CN(Cc1ccccc1Cl)[C@H](C)CO`, for which the inhibition was 110% (active).

On to `O=C(Nc1ccc(Cl)cc1)N[C@@H]1CC[C@@H](CCNC(=O)c2ccccc2F)O[C@H]1CO`, for which the inhibition is 45.6% (inactive).

Turning to `C[C@@H]1CCCCO[C@@H](CN(C)C(=O)Nc2ccc(F)cc2)[C@H](C)CN([C@H](C)CO)C(=O)c2cc(NC(=O)Nc3cccc4ccccc34)ccc2O1`, the inhibition was 114% (active).

On to `C[C@H]1CCCCO[C@@H](CN(C)S(=O)(=O)c2cccs2)[C@@H](C)CN([C@@H](C)CO)C(=O)c2cc(NS(=O)(=O)c3ccc(Cl)cc3)ccc2O1`, for which the inhibition is 101% (active).

As for `N#C[C@@H]1[C@H](c2ccc(C#Cc3cccc(F)c3)cc2)[C@@H](CO)N1C(=O)C1CCCC1`, the inhibition is 103% (active).

As to `CN1C(=O)c2cc(NC(=O)c3cnccn3)ccc2OC[C@@H]2O[C@H](CC(=O)N[C@@H]3CCN(Cc4ccccc4)C3)CC[C@@H]21`, the inhibition is 99.8% (active).

With `C[C@@H]1CN([C@H](C)CO)C(=O)c2cccc(NC(=O)c3ccc(-c4nccs4)cc3)c2O[C@@H]1CN(C)C(=O)Nc1ccc(C(F)(F)F)cc1`, the inhibition was 104% (active).

On to `O=C(Nc1cc(F)ccc1F)N1CCCCN2[C@H](CO)[C@@H](c3ccc(-c4cncnc4)cc3)[C@H]2C1`, for which the inhibition is 55.4% (inactive).

As for `CC(C)CC#Cc1ccc2c(c1)O[C@H](CN(C)Cc1ccncc1)[C@H](C)CN([C@H](C)CO)S2(=O)=O`, the inhibition was 97.8% (active).

Turning to `C[C@@H]1CCCCO[C@H](CN(C)Cc2ccccc2)[C@H](C)CN([C@H](C)CO)C(=O)c2cc(NS(=O)(=O)c3ccc(Cl)cc3)ccc2O1`, the inhibition was 99.5% (active).

Take `O=C(Cc1ccccc1)N1CC[C@H]2[C@H](CO)Nc3ccc(-c4ccccc4F)cc3[C@H]21`: the inhibition was 103% (active).

`C[C@@H]1CN([C@H](C)CO)C(=O)c2cc(-c3cncnc3)cnc2O[C@H]1CN(C)C(=O)Nc1ccc2c(c1)OCO2`: the inhibition was -15.5% (inactive).

In the case of `C[C@@H]1CCCCO[C@H](CN(C)C(=O)NC2CCCCC2)[C@H](C)CN([C@H](C)CO)C(=O)c2cc(NC(=O)Nc3ccc(F)cc3)ccc2O1`, the inhibition is 97.3% (active).

`COc1cccc(S(=O)(=O)N2C[C@@H](O)COC[C@@H]3O[C@H](CC(=O)Nc4ccccc4)CC[C@H]32)c1`: the inhibition is 62.3% (inactive).

Turning to `COc1ccccc1-c1ccc2c(c1)O[C@H](CN(C)S(=O)(=O)c1ccc(C)cc1)[C@@H](C)CN([C@H](C)CO)S2(=O)=O`, the inhibition is 93.9% (inactive).

Take `O=C(C[C@@H]1C[C@@H]2c3cc(NC(=O)c4ccc5c(c4)OCO5)ccc3O[C@@H]2[C@@H](CO)O1)NCc1ccc(Cl)cc1`: the inhibition was 106% (active).

Take `Cc1ccc(S(=O)(=O)N(C)C[C@@H]2Oc3c(NC(=O)c4nc5ccccc5s4)cccc3C(=O)N([C@H](C)CO)C[C@@H]2C)cc1`: the inhibition is 95.2% (active).

With `C[C@H](CO)N1C[C@H](C)[C@@H](CN(C)S(=O)(=O)c2cccc(F)c2)OCc2ccccc2-c2c(n(C)c3ccccc23)C1=O`, the inhibition was 99.6% (active).

Take `Cc1cccc(-c2ccc([C@H]3[C@@H](CO)N4CCCCN(Cc5cncnc5)C[C@H]34)cc2)c1`: the inhibition is 84.9% (inactive).

Turning to `O=C(C[C@@H]1C[C@H]2c3cc(NC(=O)C4CCC4)ccc3O[C@H]2[C@@H](CO)O1)NCc1ccc2c(c1)OCO2`, the inhibition is 12.6% (inactive).

For `CCC(=O)N1CCCCN2[C@H](C1)[C@@H](c1ccc(/C=C/c3ccccc3)cc1)[C@@H]2CO`, the inhibition is 102% (active).

With `C[C@H]1CN([C@@H](C)CO)S(=O)(=O)c2ccc(C#CC3CCCC3)cc2O[C@H]1CN(C)C(=O)Cc1ccncc1`, the inhibition was 110% (active).

As to `O=C(C1CC1)N1CCCCN2[C@H](CO)[C@H](c3ccc(-c4cccc(F)c4)cc3)[C@H]2C1`, the inhibition was 99.1% (active).

On to `CNC[C@H]1OCCCC[C@H](C)Oc2ccc(NC(=O)Nc3c(C)noc3C)cc2C(=O)N([C@H](C)CO)C[C@H]1C`, for which the inhibition is 104% (active).

For `C[C@@H]1CCCCO[C@H](CN(C)Cc2ccc(Cl)c(Cl)c2)[C@H](C)CN([C@@H](C)CO)C(=O)c2cc(NC(=O)C3CCCCC3)ccc2O1`, the inhibition was 97.4% (active).

For the compound `C[C@@H]1CN([C@@H](C)CO)C(=O)c2cc(NC(=O)Nc3cccc4ccccc34)ccc2O[C@@H](C)CCCCO[C@H]1CN(C)Cc1ccccc1`, the inhibition is 107% (active).

In the case of `COCC(=O)N1[C@H](CO)[C@@H](c2ccc(C#Cc3ccccc3F)cc2)[C@@H]1C#N`, the inhibition was 107% (active).
